# According to PubChem BioAssay AID1159580 (chemical genetic matrix, 2015):
# In all, about 5,500 compounds went through this assay and about 2,000 (36%) were called active. Inconclusive results (about 18%) are left out. The list shows a part of the results. A number with no mark means an inactive call. Rule as the data show it: active = normalized growth mostly below about 0.91 (no sharp cut-off); inconclusive = no clear call, values can overlap the other calls; inactive = mostly above about 0.92.
# Assay: chemical genetic growth profiling, strain panel (AID 1159580);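 also: tested at 20 µM; growth read once vehicle control cultures reached saturation at 30 °C; 1 = growth at the plate median or of vehicle wells; lower values mean less growth of the strain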
# Conditions: growth OD
# [1] = S. cerevisiae deletion strains, locus YAL013W, strain DEP1, hits give low values
# [2] = S. cerevisiae deletion strains, locus YBR229C, strain ROT2, hits give low values
# [3] = S. cerevisiae deletion strains, locus YDL101C, strain DUN1, hits give low values
# [4] = S. cerevisiae deletion strains, locus YDR150W, strain NUM1, hits give low values
# [5] = S. cerevisiae deletion strains, locus YEL061C, strain CIN8, hits give low values
# [6] = S. cerevisiae deletion strains, locus YGR078C, strain PAC10, hits give low values
# [7] = S. cerevisiae deletion strains, locus YHR030C, strain SLT2, hits give low values
# [8] = S. cerevisiae deletion strains, locus YHR087W, strain rtc3, hits give low values
# [9] = S. cerevisiae deletion strains, locus YJL187C, strain SWE1, hits give low values
# [10] = S. cerevisiae deletion strains, locus YJR043C, strain POL32, hits give low values
# [11] = S. cerevisiae deletion strains, locus YJR075W, strain HOC1, hits give low values
# [12] = S. cerevisiae deletion strains, locus YKL190W, strain CNB1, hits give low values
# [13] = S. cerevisiae deletion strains, locus YLR039C, strain RIC1, hits give low values
# [14] = S. cerevisiae deletion strains, locus YLR058C, strain SHM2 (second series), hits give low values
# [15] = S. cerevisiae deletion strains, locus YLR085C, strain ARP6, hits give low values
# [16] = S. cerevisiae deletion strains, locus YLR262C, strain YPT6, hits give low values
# [17] = S. cerevisiae deletion strains, locus YML094W, strain GIM5, hits give low values
# [18] = S. cerevisiae deletion strains, locus YMR219W, strain ESC1, hits give low values
# [19] = S. cerevisiae deletion strains, locus YMR263W, strain SAP30, hits give low values
# [20] = S. cerevisiae deletion strains, locus YNL298W, strain CLA4 (second series), hits give low values
# [21] = S. cerevisiae deletion strains, locus YNL322C, strain KRE1, hits give low values
# [22] = S. cerevisiae deletion strains, locus YNR030W, strain Alg12, hits give low values
# [23] = S. cerevisiae deletion strains, locus YPL055C, strain LGE1, hits give low values
# [24] = S. cerevisiae deletion strains, locus YPL241C, strain CIN2, hits give low values
# [25] = S. cerevisiae deletion strains, locus YPR135W, strain CTF4, hits give low values
# [26] = S. cerevisiae strains, strain wild type, hits give low values
# [27] = S. cerevisiae deletion strains, locus YCL061C, strain MRC1, hits give low values
# [28] = S. cerevisiae deletion strains, locus YNL153C, strain GIM3, hits give low values
smiles,measurement,setting,value
COC(=O)c1csc2c(C(F)(F)F)cc(N3CCN(S(=O)(=O)c4ccc(C)cc4)CC3)nc12,normalized growth,[1],1.01
same,normalized growth,[2],1
same,normalized growth,[3],1
same,normalized growth,[4],1.05
same,normalized growth,[5],1.01
same,normalized growth,[6],1.02
same,normalized growth,[7],1.16
same,normalized growth,[8],1
same,normalized growth,[9],1
same,normalized growth,[10],1.04
same,normalized growth,[11],0.999
same,normalized growth,[12],1.01
same,normalized growth,[13],1.01
same,normalized growth,[14],1.01
same,normalized growth,[15],1
same,normalized growth,[16],1.13
same,normalized growth,[17],0.998
same,normalized growth,[18],0.995
same,normalized growth,[19],1.03
same,normalized growth,"S. cerevisiae deletion strains, locus YNL128W, strain TEP1, hits give low values",1
same,normalized growth,[20],1.02
same,normalized growth,[21],1
same,normalized growth,[22],1.03
same,normalized growth,[23],0.993
same,normalized growth,[24],0.986
same,normalized growth,[25],1.11
same,normalized growth,[26],1.01
Cc1oc(-c2ccccc2)cc1C(=O)N1CCN(c2ccc(C(F)(F)F)cn2)CC1,normalized growth,[1],0.86 (active)
same,normalized growth,[2],0.961
same,normalized growth,[27],0.984
same,normalized growth,[3],1
same,normalized growth,[4],0.858
same,normalized growth,[5],0.947
same,normalized growth,[6],0.963
same,normalized growth,[7],0.433 (active)
same,normalized growth,[8],0.935
same,normalized growth,[9],0.988
same,normalized growth,[10],0.98
same,normalized growth,[11],0.964
same,normalized growth,[13],0.876
same,normalized growth,[14],0.977
same,normalized growth,[15],0.663 (active)
same,normalized growth,[16],0.941
same,normalized growth,[17],0.875
same,normalized growth,[18],0.975
same,normalized growth,[19],0.919
same,normalized growth,"S. cerevisiae deletion strains, locus YMR307W, strain GAS1, hits give low values",0.762
same,normalized growth,[28],0.978
same,normalized growth,[20],0.826 (active)
same,normalized growth,[21],0.984
same,normalized growth,[22],0.823 (active)
same,normalized growth,"S. cerevisiae deletion strains, locus YOL006C, strain TOP1, hits give low values",0.795
same,normalized growth,[23],0.709 (active)
same,normalized growth,[25],0.497 (active)
same,normalized growth,[26],0.957
O=S(=O)(c1ccc(Cl)c(Cl)c1)N1CCN(c2ccc(C(F)(F)F)cn2)CC1,normalized growth,[1],1
same,normalized growth,[2],1.01
same,normalized growth,[27],1.05
same,normalized growth,[3],1.05
same,normalized growth,[4],1.02
same,normalized growth,[5],0.998
same,normalized growth,[6],1.05
same,normalized growth,[7],1.09
same,normalized growth,[8],1.02
same,normalized growth,[9],1.03
same,normalized growth,[10],1.03
same,normalized growth,[11],1.06
same,normalized growth,[12],1.02
same,normalized growth,[13],1
same,normalized growth,[14],1.02
same,normalized growth,[15],1.35 [resistant] (active)
same,normalized growth,[16],1
same,normalized growth,[17],1.04
same,normalized growth,[18],1.01
same,normalized growth,[19],1.04
same,normalized growth,[28],1.04
same,normalized growth,[20],1.04
same,normalized growth,[21],1.01
same,normalized growth,[22],1.04
same,normalized growth,[23],1.07
same,normalized growth,[24],1.11
same,normalized growth,[25],0.99
same,normalized growth,[26],1.01
